FMDV antiviral: High Throughput Screening for Foot and Mouth Disease Virus Antivirals; FMDV antiviral cell-based qHTS; Potency, µM (top dose mostly 57.9 µM), usual class: inhibitors; 1.2% of 410,000 active; AID 1159524, 2015; calls by dose curve; tested in HEK293T cells; further: read-out not given here; nearly all actives have a fitted effect of over 45% in size
Shiga toxin inh: A qHTS for Small Molecule Inhibitors of Shiga Toxin; Vero cells, Shiga toxin protein synthesis inhibition reporter; inhibition, % at 38.7 µM; 9.2% of 290,000 active; in the data active means inhibition mostly above about 28%, no sharp cut-off; inactive means mostly below about 43%
Sm TGR inh: qHTS Assay for the Inhibitors of Schistosoma Mansoni Peroxiredoxins | Schistosoma mansoni thioredoxin glutathione reductase (TGR), Q962Y6 | purified TGR, DTNB reduction, TNB absorbance 405 nm | Potency, µM (doses to about 114 µM), usual class: inhibitors | 3% of 360,000 active | AID 485364, 2010; active means well fitted inhibition curve with a large enough effect; further: nearly all actives have a fitted effect of over 60% in size
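First, TGR (20 nM dispensed) and NADPH were mixed with compound. Second, a 15 min room-temperature incubation followed. Third, further NADPH and then DTNB were added to start the reaction. Finally, TNB absorbance was monitored kinetically.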
Cycloheximide cs: Cycloheximide Counterscreen for Small Molecule Inhibitors of Shiga Toxin. 12% of 300,000 active. max response, %. cell reporter, cycloheximide protein synthesis inhibition counterscreen; in the data active means max response mostly above about 13%, no sharp cut-off; inactive means mostly below about 14%; further: read at 38.3 µM for the half of the compounds with a filed dose
Each line names hits and unclear results; the compound was inactive in the other large screens. A selection: hits, their analogues and other compounds. The true share with any hit is near 12%.

c1ccc2c(c1)nnn2-c1ncnc2sccc12	Shiga toxin inh 62, Cycloheximide cs 34
COc1cccc(NC(=O)c2c(C)nn(-c3ccccc3)c2Cl)c1	Cycloheximide cs 19.0
Cc1ccccc1OCCCC(=O)Nc1ccc2c(c1)OCO2	Shiga toxin inh active, Cycloheximide cs 32
COc1ccc2nc(SCC(=O)c3c(C)[nH]c4ccccc34)nc(C)c2c1	none (no result: Shiga toxin inh, Cycloheximide cs)
COc1ccc(C(=O)OCn2nnc3ccccc3c2=O)cc1OC	none
O=C(COC(=O)c1ccccc1)NCc1ccco1	none
CCCCn1cnc2c([nH]c3ccccc32)c1=O	none
O=C(CN(Cc1ccccc1)S(=O)(=O)c1ccc(Br)cc1)NCc1ccco1	Shiga toxin inh 25
Cc1cc(C)cc(NC(=O)N2CCCC2C(=O)Nc2ccc(-n3cnnn3)cc2)c1 (stereo not given)	none
Cc1cc(NC(=O)c2ccc([N+](=O)[O-])o2)ccc1NC(=O)c1ccco1	Shiga toxin inh 97, Sm TGR inh inconclusive, Cycloheximide cs 36
O=C(Nc1ccc(F)cc1F)c1cc2ccccc2oc1=O	Shiga toxin inh 53, Cycloheximide cs 20
CCOC(=O)c1cc([N+](=O)[O-])c([N+](=O)[O-])cc1NC(C)=O	FMDV antiviral inconclusive, Sm TGR inh 0.501µM
O=C(Nc1ccc(F)cc1F)C(Cc1ccccc1)N1Cc2ccccc2C1=O (stereo not given)	none (no result: Shiga toxin inh, Cycloheximide cs)
COc1c(OC)c(O)c2c(=O)cc(-c3c(O)cccc3O)oc2c1OC	Cycloheximide cs 17.5
NC(=S)NN=C1C2CC3CC(C2)CC1C3	none
COc1ccc(C(=O)NCCc2c[nH]c3ccccc23)cc1	Shiga toxin inh 77, Cycloheximide cs 45
O=S(=O)(c1ccc(Cl)cc1)N1CCN(c2nc(-c3ccc(F)cc3)nc3cc(Cl)ccc23)CC1	none (no result: FMDV antiviral, Sm TGR inh)
CN(C)c1cccc(C(=O)n2cc(C(=O)c3cc(F)ccc3O)cn2)c1	Shiga toxin inh 97
O=C(CSc1nc2c([nH]c3ccccc32)c(=O)n1-c1ccc(F)cc1)NCc1ccc(F)cc1	FMDV antiviral inconclusive (no result: Shiga toxin inh, Cycloheximide cs)
Cc1ccc(NC(=O)c2cnc(SCC(=O)N3CCOCC3)n(C)c2=O)cc1	none (no result: Shiga toxin inh, Cycloheximide cs)
COc1cc(OC)c(NC(=O)C(c2ccccc2)N2Cc3ccccc3C2=O)cc1Cl (stereo not given)	none (no result: Shiga toxin inh, Cycloheximide cs)
Cc1ccc(-n2ncc(C(=O)NCCN3CCN(C)CC3)c2C2CCN(C(=O)OC(C)(C)C)CC2)c(C)c1	none (no result: Shiga toxin inh, Cycloheximide cs)
N#C/C(=N\Nc1ccccc1)C(=N)N1CCCCCC1	Shiga toxin inh 71, Cycloheximide cs 38
CC(=O)c1c(C)[nH]c(C(=O)Nc2ccc(Cl)cc2F)c1C	Shiga toxin inh 116, Cycloheximide cs 32
O=C(NCCc1c[nH]c2ccccc12)c1ccc(F)cc1F	Shiga toxin inh 116, Cycloheximide cs 25
Cc1ccc(CN2C(=O)CN(C3CCC(C)CC3)C(=O)C2c2ccc(F)cc2)cc1 (stereo not given)	none (no result: Shiga toxin inh, Cycloheximide cs)
CCOc1ccc(S(=O)(=O)Nc2cccc(-c3ccc(OCC)nn3)c2)cc1	none (no result: Shiga toxin inh, Cycloheximide cs)
CN(C(=S)NC(=O)c1ccccc1)C1CCCCC1	Shiga toxin inh 33.8, Cycloheximide cs 14.6
C=C(C)C1CC=C(C)/C(=N/NC(=O)c2cccs2)C1 (stereo not given)	Shiga toxin inh 77, Cycloheximide cs 22
Cn1cc(CNC(=O)c2cc(COc3ccc4c(c3)CCCC4)on2)cn1	Cycloheximide cs 23
COc1cccc(NC(=O)CN(C)CC(=O)c2c(C)[nH]c3ccccc23)c1	FMDV antiviral inconclusive, Sm TGR inh 18µM (no result: Shiga toxin inh, Cycloheximide cs)
Cc1cccc(-n2ncc3c(NCc4cccnc4)ncnc32)c1	Shiga toxin inh 77, Cycloheximide cs 47
CCOc1ccc(-n2cc(-c3ccccc3)c3c(N4CCN(c5ccccc5OC)CC4)ncnc32)cc1	none (no result: Shiga toxin inh, Cycloheximide cs)
CCC(C)(C)C(=O)Nc1nnc(CCc2ccccc2)s1	Shiga toxin inh 80.0, Cycloheximide cs 39.5
OC1CCCN(Cc2nc(Cc3ccccc3Cl)no2)C1 (stereo not given)	Cycloheximide cs 17
NNC(=O)c1ccc(COc2ccc3c(c2)CCC3)o1	none
COC(=O)c1ccc(CSc2nnc(NC(=O)c3cc4c(s3)CCCC4)s2)cc1	none
COC(=O)c1[nH]c2ccc(Br)cc2c1NC(=O)CN1CCCc2ccccc21	none
O=C(CSc1ccc2ccccc2c1)N1CCN(c2ccc(O)cc2)CC1	Sm TGR inh 50µM
COc1ccc(OC)c(CCNC(=O)c2cc3c(=O)oc4ccc(C)cc4c3s2)c1	none (no result: Shiga toxin inh, Cycloheximide cs)
CCN(CC)C(=O)Oc1ccc2c(=O)c(-c3ccc(OC)cc3)coc2c1	Shiga toxin inh 83, Cycloheximide cs 45 (no result: FMDV antiviral)
CC1=N/C(=C/c2ccco2)C(=O)O1	Sm TGR inh 28µM
N#CSCC(=O)c1cccc2ccccc12	FMDV antiviral inconclusive, Sm TGR inh 32µM
O=C(N/N=C/c1ccccc1[N+](=O)[O-])c1cnccn1	Shiga toxin inh 91, Cycloheximide cs 31
